High-throughput results deposited in PubChem by Center for Chemical Genomics, University of Michigan.
This excerpt belongs to a sample that is enriched for hits.
Dicer inh: blocks human Dicer maturation of pre-miR-21; Q9UPY3; cat-ELCCA pre-miR-21 Dicer processing, chemiluminescence; active compounds read high; z-score at 25 µM; actives 6% (n = 47,000); in the data active means z-score above about 3, passing the limit was not always enough;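 further: higher signal means more uncleaved substrate so more Dicer inhibition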
Numbers stand for hits; n = inactive.

SMILES | Dicer inh
Cc1ccc(S(=O)(=O)Nc2ccc(N(C)C)cc2)cc1 | 3.8
Cc1ccc(S(=O)(=O)c2c(C)cc(C)cc2C)cc1 | n
COC(=O)c1sccc1NC(=O)CC1C(=O)NCCN1S(=O)(=O)c1cccs1 (centres undefined) | n
Cn1c(=O)n(CC(=O)O)c(=O)c2c1nc1n2CCCN1c1ccc(F)cc1 | n
CN(C)c1ccc(C2N=C(N)Nc3nc4ccccc4n32)cc1 (centres undefined) | n
Cc1cc(NNC(=O)Nc2cccc(Cl)c2)nc2c1c(C)nn2C | n
COc1ccc(-c2c(C#N)c(N)nc3c2CCCCC3)cc1OC | n
CCn1c(NCCCO)nc2c1c(=O)[nH]c(=O)n2C | n
Cc1ccc(C)c(N2C(=O)C3C4c5ccccc5C(CO)(c5ccccc54)C3C2=O)c1 (centres undefined) | n
C/C(COc1ccc(Cl)cc1Cl)=N\OC(=O)c1cccc(C)c1 | n
Cc1[nH]c2ccccc2c1C1(O)C(=O)N(Cc2cccs2)c2ccc(Cl)cc21 (centres undefined) | n
COC(=O)C1=C(C(=O)c2ccc(C)cc2)C(c2ccccc2OC)n2nnnc2N1 (centres undefined) | n
CN1Cc2sccc2C(c2ccc(O)c(O)c2)C1 (centres undefined) | 4.8
COc1ccc(Cl)c(NC(=O)Nc2ccccc2N2CCOCC2)c1 | n
COC(=O)c1c(C)[nH]c(C)c1-c1ccn[nH]1 | n
Cn1c(=O)c2c(nc(NCC(O)c3ccccc3)n2C)n(C)c1=O (centres undefined) | n
Cc1ccc(/C(O)=C2\C(=O)C(=O)N(CCCN3CCOCC3)C2c2ccco2)cc1 (centres undefined) | 3.3
Oc1cc2c(cc1C(c1ccc(C(F)(F)F)cc1)N1CCOCC1)OCO2 (centres undefined) | 6.5
Cc1cc(C)nc(Nc2nc(N)c3ccccc3n2)n1 | n
CCOC(=O)c1ccc2nc(C(F)(F)F)nc(N3CC(C)OC(C)C3)c2c1 (centres undefined) | n
COc1ccc(C2c3c(n(C)c(=O)n(C)c3=O)N=C3c4ccccc4C(=O)C32)cc1 (centres undefined) | n
Cc1nonc1NC(=O)OC(C)C | n
Cc1c(Cl)cccc1NC(=S)N1CCCCC1CCN1CCCCC1 (centres undefined) | n
Cn1c(=O)n(CC(=O)O)c2ccccc21 | 3.6
CN(NC(=O)c1ccccc1Cl)c1cccc(F)c1C#N | n
SMILES | Dicer inh
O=C(O)CC12OC3C4C5CC(C6C5C3C61)C42 (centres undefined) | n
COC(=O)c1scc(C)c1NC(=O)C1CC1 | n
CC(CN(C)C)CN1c2ccccc2Sc2ccccc21 (centres undefined) | n
COC(=O)C1=C(C)NC2=C(C(=O)c3ccccc32)C1c1cc(Cl)c(OCC(=O)O)c(OC)c1 (centres undefined) | n
CN(C)c1ccc(NS(=O)(=O)c2ccccc2)cc1C(=O)O | n
O=c1[nH]cnc2c1sc1nnc(-c3ccccc3)c(-c3ccccc3)c12 | n
Cc1ccc(S(=O)(=O)N/N=C/c2ccc(Cl)cc2)cc1 | n
COc1cccc(/C=N/NC(=S)NCCc2ccccc2)c1OC | n
N#Cc1nc(-c2ccc(Cl)cc2)oc1N1CCOCC1 | 3.7
COc1ccc(-c2cc(OC(=O)c3cccc(Br)c3)c3c(C)oc(C)c3c(=O)c2)cc1 | n
Cc1cc(N=CNO)c2ccccc2n1 | n
CC12CN3CC(C)(CN(C1)C3c1ccc(O)c(O)c1)C2 (centres undefined) | 3.11
CC(=O)c1cnc2cc(C3CC3)nn2c1C | n
Cc1cccc(Cn2c(CCCO)nc3ccccc32)c1 | n
Nc1cc(Cl)ccc1Oc1ccccc1 | n
CCOC(=O)c1c(C)csc1NC(=O)c1ccc(C(C)(C)C)cc1 | n
O=C1C(=O)N(CCN2CCOCC2)C(c2cccs2)/C1=C(\O)c1ccccc1 (centres undefined) | n
Cc1nc(N=Nc2ccc(S(=O)(=O)O)cc2S(=O)(=O)O)c(COP(=O)(O)O)c(C=O)c1O | 3.1
CC1=Nc2ccccc2-c2nnc(SCc3ccc(C)cc3)nc2O1 | n
COc1cc2nc(NC(=O)c3ccc(C(C)(C)C)cc3)sc(=O)c2cc1OC | n
CS/C(=C\C(=O)c1ccccc1)Nc1ccccc1Cl | n
Cc1ccnc(-n2c(=S)[nH]c3sc(C)c(C)c3c2=O)c1 | n
O=c1c2oc3nc(-c4ccccc4)cc(-c4ccco4)c3c2ncn1/N=C/c1ccc(F)cc1 | n
CCOC(=O)c1sc2sc(C(=O)c3cccc([N+](=O)[O-])c3)c(C)c2c1C | n
CC(=O)OCC12COC(c3ccccc3OC(C)=O)C(C(C)=CC1C)C2C (centres undefined) | n
SMILES | Dicer inh
CCOC(=O)CSc1nnc2c(n1)[nH]c1ccccc12 | n
Cc1onc(-c2c(Cl)cccc2Cl)c1C(=O)O/N=C(\N)CN1CCSCC1 | n
O=c1c2ccccc2nc(SCc2c(F)cccc2Cl)n1-c1cccnc1 | n
O=C(Cc1c(F)cccc1Cl)NC(=O)Nc1ccc(Cl)cc1 | n
COc1ccc(C2Nc3c(C)cc(C)cc3-c3cc(C)nn32)cc1OC (centres undefined) | n
CC1=C(C(=O)OCC2CCCO2)C(c2cccc(O)c2)C2=C(CC(C)(C)CC2=O)N1 (centres undefined) | 3.1
O=C(Nc1ccc2ccccc2n1)C1CCCCC1 | 5.1
C=CCN1C(=O)C2(/C(=C(/O)c3ccc(F)cc3)C(=O)C(=O)N2CCN2CCOCC2)c2ccccc21 (centres undefined) | 4.5
CC1(C)CC(=O)C(N=Nc2ccccc2C(F)(F)F)=C(O)C1 | n
COc1nccnc1NS(=O)(=O)c1ccc(NC(=O)c2ccc(Br)cc2)cc1 | n
Nc1ncnc2nc(SCc3ccc4nsnc4c3)[nH]c12 | n
COc1ccc(C2Nc3c(C)cc(C)cc3-c3cc(C)nn32)c(OC)c1 (centres undefined) | 3.6
O=c1c(C=Nc2ccccc2)c(O)c2cccc3c2n1CCC3 | n
CCCC[C@@]1(C2CCCC2)Cc2cc(OCC(=O)O)c(Cl)c(Cl)c2C1=O | 3.95
COc1ccc(-c2sc(/N=C/c3ccc(-c4ccccc4)cc3)c(C#N)c2C)cc1OC | n
CC(C)(C)Sc1ccc(C(=O)O)s1 | n
O=C1CCCC2=C1C(c1ccc(F)cc1)C1C(=O)c3ccccc3C1=N2 (centres undefined) | n
CC1=C(C(=O)OCC2CCCO2)C(c2ccc(OCc3ccccc3)cc2)C2=C(CCCC2=O)N1 (centres undefined) | n
COC(=O)CC1(C(=O)OC)Oc2ccc(Cl)cc2C(=O)N1c1ccc(F)cc1F (centres undefined) | n
O=C(Cn1cc(C(=O)c2ccco2)c2ccccc21)NCc1ccco1 | n
O=C(c1ccc([N+](=O)[O-])cc1)N1CC(Oc2ccc(Cl)cc2)C1 | n
CCc1ccc(C2c3c(oc4ccccc4c3=O)C(=O)N2c2nc(C)c(C)s2)cc1 (centres undefined) | n
CC(=O)N1N=C(c2ccc(Cl)cc2)OC1c1ccc(Br)cc1 (centres undefined) | n
O=C(CSc1nncn1-c1ccc(OCc2ccccc2)cc1)Nc1cc(Cl)cc(Cl)c1 | n
O=C(Nc1ccc(-n2nc(C(F)(F)F)cc2C(F)(F)F)cc1)c1ccc(Cl)cc1 | n
SMILES | Dicer inh
O=C(CSc1ncnc2sc3c(c12)CCC3)Nc1ccc2c(c1)OCCO2 | n
CCCOC(=O)C1=C(C)NC2=C(C(=O)CCC2)C1c1cc(OC)c(OC)cc1Br (centres undefined) | n
O[C@H]1C2C3CC4C5C3C1C5C1(OCCO1)C42 (some centres undefined) | n
CN(C)/C=N/c1nc2c(s1)CCc1ccccc1-2 | n
S=c1c2ccccc2oc2ccccc12 | n
NS(=O)(=O)c1ccc(CCNCc2cccs2)cc1 | 3.1
Cc1cccc(C2N3CC4(C)CN2CC(C)(C3)C4)c1 (centres undefined) | n
Cc1ccc(C(=O)NN(C)c2cnn(-c3ccc(F)c(Cl)c3)c(=O)c2Cl)cc1 | n
